# From PubChem
# Sampled rows, rich in hits. Any-hit rate of the full collection: about 2.4%.
# PfM18AAP inh: PfM18AAP enzyme inhibition. 1.2% of 290,000 active. recombinant PfM18AAP, H-Glu-NHMec fluorogenic cleavage. inhibition, % at 7.35 µM;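 active = inhibition above the campaign mean inhibition over all tested compounds plus 3 SD, cut at about 28% in these data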;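 also: 0% = plate median of test compound wells and 100% = 2 mM ZnCl2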
# APOBEC3A inh: human APOBEC3A DNA deaminase inhibition. P31941. recombinant A3A, FAM/TAMRA ssDNA deamination fluorescence. inhibition, % at 20 µM. 0.41% of 330,000 active;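 active = at least 40% inhibition at 20 µM here, with at most 30% in a related deaminase screen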;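 also: plate controls were A3A with DMSO for no effect and wells lacking A3A enzyme for full effect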
# Target sequence (P31941 whole entry, looked up): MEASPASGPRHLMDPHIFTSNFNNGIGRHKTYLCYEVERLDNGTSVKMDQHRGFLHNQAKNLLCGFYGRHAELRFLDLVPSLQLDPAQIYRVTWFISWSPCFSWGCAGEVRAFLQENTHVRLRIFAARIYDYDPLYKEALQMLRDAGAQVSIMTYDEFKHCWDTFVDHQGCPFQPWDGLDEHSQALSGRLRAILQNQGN
# CR mimetic SO: caloric restriction mimetics inhibiting age-related superoxide in yeast; S. cerevisiae aged cells, superoxide DHE fluorescence; stronger effect = lower value; superoxide response (% of plate mean), % at 10 µM; 0.18% of 330,000 active;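 active = superoxide response under a set limit, about three screen SD below normal, cut at about 65% in these data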;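 also: yeast aged for seven days with compound at 30 °C before DHE staining; 100% = average MFI of all compound-treated wells on the plate with controls excluded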
# A3G deaminase: inhibitors of human APOBEC3G DNA deaminase; Q9HC16; 0.28% of 330,000 active; inhibition, % at 20 µM; recombinant A3G, ssDNA deamination FAM/TAMRA fluorescence; AID 493012;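 active = inhibition of at least 40% at 20 µM, with no more than 30% in the related APOBEC3A deaminase screen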;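 also: plate controls were DMSO wells with A3G for no effect and wells lacking A3G enzyme for full effect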
# Target sequence (Q9HC16 whole entry, looked up): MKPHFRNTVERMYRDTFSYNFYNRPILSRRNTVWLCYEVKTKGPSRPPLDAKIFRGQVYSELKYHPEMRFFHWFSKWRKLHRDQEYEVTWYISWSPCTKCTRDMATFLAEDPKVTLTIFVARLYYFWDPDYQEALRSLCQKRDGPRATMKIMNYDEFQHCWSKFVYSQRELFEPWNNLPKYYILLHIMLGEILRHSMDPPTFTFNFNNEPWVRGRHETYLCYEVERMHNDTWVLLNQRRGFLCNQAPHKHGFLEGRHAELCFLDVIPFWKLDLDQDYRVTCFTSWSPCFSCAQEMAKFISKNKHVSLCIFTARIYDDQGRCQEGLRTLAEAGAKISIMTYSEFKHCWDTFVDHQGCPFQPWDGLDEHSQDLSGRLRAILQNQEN
# PfG6PD inh: PfG6PD (Plasmodium falciparum) enzyme inhibition; inhibition, % at 20 µM; PfGluPho enzyme, NADPH resazurin-diaphorase fluorescence; 0.78% of 350,000 active; AID 504690;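 active = inhibition reaching at least a set limit at 20 µM in the primary screen, cut at about 59% in these data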;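 also: 0% = DMSO wells with substrate and 100% = DMSO wells lacking glucose-6-phosphate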
# Superoxide pick: confirmation of caloric restriction mimetics inhibiting yeast age-related superoxide; shares compounds with CR mimetic SO; S. cerevisiae aging, superoxide DHE fluorescence; stronger effect = lower value; 1% of 850 active; superoxide response (% of plate), % at 10 µM;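 active = superoxide signal below 65% of the plate average of sample wells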;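 also: cells aged with compound for 7 days at 30 degrees C before staining; 100% equals mean DHE fluorescence of all compound wells on the plate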
# DHE fluor count: compound alters DHE oxidation or fluorescence in yeast; shares compounds with CR mimetic SO; S. cerevisiae BY4741, flow cytometry; stronger effect = lower value; fluorescence response, % at 10 µM; 850 tested, under 10 active; AID 435000;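 active = fluorescence response below 15%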;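 also: percent of the mean fluorescence averaged over all compound wells on the plate; lower means stronger quenching of DHE signal or ROS scavenging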
# Active calls of the source: *; · = not tested or not shown.
SMILES,PfM18AAP inh,APOBEC3A inh,CR mimetic SO,A3G deaminase,PfG6PD inh,Superoxide pick,DHE fluor count
CC1(C)CC(NCc2cccc([N+](=O)[O-])c2)CC(C)(C)N1,4,3,62*,7,6,112,88
CN1CC(=O)Nc2ccc(Br)cc2C1=O,1,-5,65*,-7,-16,94,98
COC(=O)c1cccc(NC2CC(=O)N(c3ccc(OC)c(OC)c3)C2=O)c1 (stereo unspecified),2,3,62*,0,-10,97,93
Cc1nc(-c2ccc(NC(=O)Cc3ccccc3)cc2)cs1,3,-1,64*,-6,15,120,123
CC(Sc1nnc(Cc2cccs2)n1C)C(=O)Nc1ccc(C(N)=O)cc1 (stereo unspecified),·,-6,·,-7,6,·,·
O=C(CSc1nnc(SCc2ccccc2)s1)N/N=C/c1c[nH]c2ccccc12,3,·,·,·,24,·,·
O=C(CN(c1cccc(C(F)(F)F)c1)S(=O)(=O)c1ccccc1)N1CCOCC1,1,-1,103,-1,-2,·,·
COc1ccc(C(=O)N2CCN(c3ccc(C)cc3)CC2)cc1OC,1,0,91,-1,14,111,106
Cc1cc(Oc2ccc(=O)n(C)n2)nc(SCCOc2ccccc2)n1,-2,-3,15*,-8,2,107,93
C=C1CCC[C@]2(C)C[C@H]3OC(=O)C(CNCCN(CC)CC)[C@H]3CC12 (stereo partly specified),17,-3,56*,-8,-15,96,95
Cc1ccc(CNc2ccc3c(c2)ncn3C)cc1,2,0,110,-2,19,·,·
CC(C)(c1cc(Br)c(O)c(Br)c1)c1cc(Br)c(O)c(Br)c1,·,1,43*,-11,-5,96,125
Cc1ccc(S(=O)(=O)N(CC(=O)Nc2ccc(C(N)=O)cc2)C(=O)N2CCN(C)CC2)cc1,·,0,65*,-6,-5,114,99
COc1ccccc1C1=NN(C(=O)c2ccccc2)C(c2ccc(Br)cc2)C1 (stereo unspecified),-17,-6,60*,-7,3,101,98
CCCCCCn1c(COc2ccccc2F)nnc1SCC(=O)NC1CCS(=O)(=O)C1 (stereo unspecified),·,·,·,·,7,·,·
O=C(CCSC1=NCCCN1)c1ccc(F)cc1,·,·,·,·,36,·,·
Nn1c(SCC(=O)Nc2ccc(F)cc2F)nnc1C1CCCCC1,-1,-6,115,-6,-4,85,101
CCc1ccc(NC(=O)CCS(=O)(=O)c2ccc(Cl)cc2)cc1,-3,-3,51*,-11,-4,84,95
CCCNS(=O)(=O)c1ccc(NC(=O)c2cccnc2)cc1,2,1,58*,-5,0,115,107
CCN1C/C(=C/c2ccc(OC)c(O)c2)C(=O)/C(=C/c2ccc(OC)c(O)c2)C1,13,-3,122,-4,10,·,·
CCN(CC)S(=O)(=O)N1CCC(C(=O)NC2CCCC2)CC1,5,1,64*,-1,-6,119,117
CCN(CC(=O)Nc1cc(Cl)cc(Cl)c1)CC(=O)NC1CCS(=O)(=O)C1 (stereo unspecified),·,-4,108,-5,10,·,·
Cc1nnc(SCc2ccc(Cl)c(Cl)c2)s1,-1,-1,60*,-8,0,108,90
CC12CCCC[C@@H]1CCC1C2CCC2(C)C1CC[C@@]2(O)CNCCO (stereo partly specified),6,-6,89,-9,9,103,94
COc1cc(CO)c(Br)cc1OCC(=O)Nc1ccccc1C,1,-4,64*,-6,11,105,102
SMILES,PfM18AAP inh,APOBEC3A inh,CR mimetic SO,A3G deaminase,PfG6PD inh,Superoxide pick,DHE fluor count
COc1ccc(N2CCN(C(=O)c3cccnc3)CC2)c([N+](=O)[O-])c1,0,2,98,-3,-2,101,94
Cc1ccc(C(=O)N2CCN(c3ccc(Cl)cc3)CC2)cc1,-1,-1,107,-2,-1,106,92
O=C1CSC(=Nc2ccc(Cl)cc2)N1,-1,-2,118,-9,0,·,·
CC(=O)N1CCC(C(=O)N2CCN(S(=O)(=O)c3ccc(F)cc3)CC2)CC1,-5,0,90,0,1,·,·
Cc1ccc(S(=O)(=O)N2CCN(C(=O)Cn3c(=O)cnc4ccccc43)CC2)cc1,·,-3,123,-3,5,·,·
COc1cc(C(=O)Nc2ccc(NC(=O)c3ccccc3Cl)nc2)cc(OC)c1OC,3,-1,110,-10,-11,·,·
O=C(CSc1ccc(-c2cccnc2)nn1)Nc1ccccc1C(F)(F)F,-3,-2,92,2,-13,101,91
O=C(NC(=O)N1CCCC1)c1csnn1,-4,5,64*,3,2,99,91
CCN(CC)C1CCN(C(=O)c2cc(COc3ccc(-n4cncn4)cc3)on2)C1 (stereo unspecified),5,-5,67,-9,-22,·,·
CCOC(=O)NC(=O)/C(C#N)=N\Nc1cccc(OC)c1,-2,-6,102,-8,-4,122,124
Cc1cc(NS(=O)(=O)c2ccccc2)c(C)c(Cl)c1O,·,1,124,0,19,114,113
Cc1ccn2c(/C=N/OCc3ccc(F)cc3)c(-c3ccc(Cl)cc3)nc2c1,1,-1,111,-8,1,·,·
O=C(c1cccc(F)c1)N1CCN(c2cccc(C(F)(F)F)c2)CC1,-1,-2,100,3,-8,92,89
CCOC(=O)c1ccc(NC(=O)CSc2ccc(-c3ccccn3)nn2)cc1,6,-2,114,-5,47,116,91
CCC1(c2ccc(F)cc2)NC(=O)N(CC(=O)Nc2cccnc2Cl)C1=O (stereo unspecified),·,5,64*,8,-8,117,101
Nc1cc(=O)[nH]c(SCC(=O)Nc2ncc(C(F)(F)F)cc2Cl)n1,7,0,116,-1,9,·,·
O=C1CC(SC(=S)C2CCCC2=O)C(=O)N1 (stereo unspecified),·,·,·,·,39,·,·
O=C(CSc1ccc(-c2ccccn2)nn1)Nc1ccc(F)cc1F,6,-3,108,-4,-4,103,106
Cc1cc(Br)ccc1NC(=O)CN(C)C(=O)C1CCN(C(=O)c2ccc(Cl)cc2)CC1,·,·,·,·,-7,·,·
CCc1ccccc1NC(=O)Cn1nc(C)n2cccc2c1=O,-4,2,63*,18,-2,98,88
CC(C)(C)Nc1ncnc2c1cnn2-c1ccccc1,·,-2,87,-2,35,100,95
